# PubChem BioAssay AID1851 (National Center for Advancing Translational Sciences (NCATS), 2009)
# The whole screen tested about 16,000 compounds, of which about 5,100 (32%) were called active. Not shown: some 25% with an inconclusive outcome. Calls come from the whole dose curve; as a rule, active = well fitted curve in the direction sought with a large enough effect; inconclusive = small, poorly fitted or top-dose-only effect, or effect the other way; inactive = no such curve, though single readings can be large or run the other way. The list shows a part of the results.
# Molecular target: Cytochrome P450 3A4 (Homo sapiens) (UniProt P08684)
# Sequence (P08684 whole entry, looked up): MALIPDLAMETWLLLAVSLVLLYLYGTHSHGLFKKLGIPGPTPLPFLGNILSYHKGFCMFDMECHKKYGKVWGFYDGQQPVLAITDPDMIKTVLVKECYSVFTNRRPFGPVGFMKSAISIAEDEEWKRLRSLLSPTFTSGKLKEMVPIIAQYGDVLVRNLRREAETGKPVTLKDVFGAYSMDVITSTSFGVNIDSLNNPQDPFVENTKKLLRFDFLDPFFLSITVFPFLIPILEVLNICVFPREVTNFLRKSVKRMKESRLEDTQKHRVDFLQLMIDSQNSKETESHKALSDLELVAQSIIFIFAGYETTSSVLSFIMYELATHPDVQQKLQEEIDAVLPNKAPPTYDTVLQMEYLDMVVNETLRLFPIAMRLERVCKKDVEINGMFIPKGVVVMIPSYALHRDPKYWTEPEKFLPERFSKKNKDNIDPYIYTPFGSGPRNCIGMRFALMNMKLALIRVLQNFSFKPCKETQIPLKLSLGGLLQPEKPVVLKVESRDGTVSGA
# Experiment: Cytochrome panel assay with activity outcomes
# Conditions: recombinant CYP, pro-luciferin dealkylation, luminescence, p450-cyp3a4; series mostly up to 57.1 µM
# % is set by controls: 0 for no effect and ±100 for the full control effect.
SMILES,"activity, negative = inhibition",AC50
CN1CCCN(S(=O)(=O)c2ccc3c(c2)OCCO3)CC1,,inactive
O=C(O)C[C@@H](C(=O)O)c1ccccc1[N+](=O)[O-],0.874% [at 11.4 µM] (inactive),
COc1ccc(-c2ccc(=N)n(CCCC(=O)O)n2)cc1,,inactive
CC1CC2=C(NC(=S)NC2c2ccc(F)cc2)/C(=C/c2ccc(F)cc2)C1 (stereo not given),,5.01 µM (active)
CCC1CC(CSc2ncn[nH]2)OC1=O (stereo not given),,inactive
COc1cc2c(C(=O)NCc3ccc(C)o3)cn(CC(C)C)c(=O)c2cc1OC,-15.9% [at 2.29 µM] (inactive),
COc1ccc(/C=C(/C#N)C(=O)Nc2cc(C)ccc2C)cc1C(=O)O,,inactive
COCCNC(=O)C1CC(c2cccc(OC)c2)=NO1 (stereo not given),,inactive
CSc1nsc(SCc2ccc(Cl)cc2)n1,,inactive
CC(C)(C)c1[nH]nc2c1C(c1ccc(OC(=O)c3ccco3)cc1)C(C#N)=C(N)O2 (stereo not given),,2.24 µM (active)
COc1ccc(C(C(=O)NC2CCCCC2)N(C(=O)Cc2c[nH]c3ccccc23)c2ccc(NC(C)=O)cc2)cc1OC (stereo not given),,3.16 µM (active)
CN(Cc1ccco1)c1ncncc1-c1cccc(NS(C)(=O)=O)c1,,0.794 µM (active)
CC(=O)c1cccc(NC(=O)/C(=C\c2ccco2)NC(=O)c2cccs2)c1,,20 µM (active)
O=c1c(CCc2ccccc2)nc2cnc(Oc3cccc(Cl)c3)nc2n1C[C@H]1CCCO1,,0.501 µM (active)
CC(O)(CS(=O)(=O)Cc1ccc(Cl)cc1)C(=O)Nc1cccc(C(F)(F)F)c1 (stereo not given),,2 µM (active)
CN1CCc2cc(Cl)c(O)cc2[C@@H](c2ccccc2)C1,,inactive
COc1ccc(-c2cc(C(F)(F)F)nc(N3CCN(C)CC3)n2)cc1OC,,inactive
CCn1c2ccc(Cl)cc2c2nc3ccccc3nc21,,15.8 µM (active)
O=[N+]([O-])c1ccc(/C=N/n2c(COc3ccccc3)n[nH]c2=S)cc1,,15.8 µM (active)
CCC[C@@H]1C[C@@]1(CCC)C(NS(=O)(=O)c1cccc2cccnc12)c1ccc(Cl)cc1 (stereo not given in full),,0.794 µM (active)

SMILES,"activity, negative = inhibition",AC50
CC(C)(N)C(=O)N[C@@H]1C(=O)N2[C@@H]1SC(C)(C)[C@H]2C(=O)O,-5.57% [at 11.4 µM] (inactive),
Nc1nc(Br)c2c(F)cccc2c1-c1ccc(Cl)cc1,,20 µM (active)
CCOC(=O)C1=NOC(CNC(=O)C2=NOC(CNC(=O)c3c(-c4ccccc4Cl)noc3C)C2)C1 (stereo not given),,12.6 µM (active)
COc1ccc(-n2c(=O)c(-c3cccs3)nc3cnc(OC)nc32)cc1,,7.94 µM (active)
CCCCC(=O)NC(Nc1cc(C)ccn1)(C(=O)OCC)C(F)(F)F (stereo not given),,7.08 µM (active)
O=c1c(-c2ccccc2)c(O)c2cccc3c2n1CCC3,,inactive
c1ccc2c(c1)oc1c(NCCCn3ccnc3)ncnc12,,0.631 µM (active)
CCn1c2ccccc2c2cc(N=C3SC(CC(=O)Nc4ccccc4)C(=O)N3C)ccc21 (stereo not given),,5.01 µM (active)
COc1cc(/C=C(\C#N)C(N)=O)cc(CSc2nc3ccccc3s2)c1O,,3.98 µM (active)
CCOC(=O)N1CCN(C(=O)c2cc(-c3ccc(F)cc3)[nH]c2C)CC1,,11.2 µM (active)
CC1(C)CC(=O)C2=C(C1)Oc1nc3ccccc3cc1C2C(C#N)C#N (stereo not given),,14.1 µM (active)
N=C1[C@@H](O)[C@]2(I)c3ccccc3N3C(=N)[C@H](O)[C@@H]4c5ccccc5N1[C@@H]4[C@@H]32,-8.09% [at 11.4 µM] (inactive),
CCC(C)NC(=O)C1c2cc(OC)c(OC)cc2C(=O)N(C)C1c1cccs1 (stereo not given),,5.62 µM (active)
O=C(CCCCCn1c(=O)[nH]c2ccsc2c1=O)NCc1ccc2c(c1)OCO2,,0.631 µM (active)
C[C@H](N)CCCC(C)(C)O,-5.82% [at 25.6 µM] (inactive),
COc1ccc(NC(=O)N2CC[C@@]3(CCCN(C(=O)c4ccc(OC)cc4)C3)C2)cc1,,15.8 µM (active)
COc1ccc(OC)c2c(=S)c3ccccc3[nH]c12,,7.94 µM (active)
CC(C)(C)Cn1nc(-c2ccc(Cl)cc2)c2c(N)ncnc21,,inactive
C1CCc2nnnn2CC1,,inactive
CN1[C@H](CC(=O)c2ccccc2)CCC[C@H]1C[C@H](O)c1ccccc1,,inactive

SMILES,"activity, negative = inhibition",AC50
COc1ccc(-c2cc(C(=O)O)c3c(C)nn(-c4ccccn4)c3n2)cc1,,inactive
CC(C)=NNc1ncnc2nc[nH]c12,4.57% [at 11.4 µM] (inactive),
O=S(=O)(c1ccc(Cl)cc1)c1cnc(-c2cccnc2)nc1-c1ccccc1,,8.91 µM (active)
O=C(CS(=O)(=O)c1cccc(Cl)c1)Nc1ccccc1Cl,,6.31 µM (active)
Cc1ccccc1CSc1nccn1-c1ccccc1,,5.01 µM (active)
COc1cccc(-c2cc(C(=O)Nc3cccc(O)c3)no2)c1,,10 µM (active)
C[N+]1(C)CCc2cc(O)c(O)cc2[C@H]1Cc1ccc(O)c(O)c1,-3.96% [at 11.4 µM] (inactive),
CCC(=O)Nc1cccc(-c2nnc(-c3cccc(NC(=O)CC)c3)o2)c1,,14.1 µM (active)
Cn1c(=O)c(-c2cccs2)nc2cnc(Oc3ccccc3)nc21,,inactive
COc1ccc(C2C3=C(CC(C)(C)CC3=O)Oc3ncn(CC(C)C)c(=N)c32)cc1 (stereo not given),,12.6 µM (active)
COc1cccc(OCc2nnc(SCC(=O)NCc3ccco3)n2C)c1,12.8% [at 2.29 µM] (inactive),
Cc1ccc(NC(=O)C(C)N2C(=O)C3C4CC(C(Br)C4Br)C3C2=O)cc1 (stereo not given),,5.62 µM (active)
CC(=O)NCCNc1ncnc2ccc(-c3ccc(C(=O)N(C)C)cc3)cc12,,inactive
COc1ccccc1NC(=O)Cn1cncc1-c1ccc([N+](=O)[O-])cc1,,14.1 µM (active)
Cc1ccc(-n2c(-c3ccccc3)cc(=O)nc2C)cc1,,inactive
Clc1ncccc1-c1nc2ccccc2n1Cc1ccccc1,6.58% [at 2.29 µM] (inactive),
O=C(CCc1ccccc1)NNC(=O)c1ccco1,,inactive
CCN(CC)CCC(=O)Nc1ccc2c(c1)N(C(=O)CN(CC)CC)c1ccccc1CC2,3.63% [at 2.29 µM] (inactive),
CCCCn1c(SCc2c(C)noc2C)nc2cc(S(N)(=O)=O)ccc21,,0.708 µM (active)
O=C(CC1CCCC1)Nc1ccc2c(c1)CCC2,,14.1 µM (active)
